Drawing on PubChem BioAssay AID449762 (Southern Research Specialized Biocontainment Screening …, 2010), this text covers inhibition for 88 molecules.

The whole screen tested about 330,000 compounds, of which about 1,900 (0.58%) were called active. Roughly 4% stayed inconclusive and do not appear here. Not all results are given here. Results with a measured potency or affinity are listed apart. Unmarked numbers belong to inactive results. Cut-off read from the data, not from the text of the source: inconclusive = inhibition above about 70% without an active follow-up result; inactive = below that.

The experiment in a line: M. tuberculosis growth inhibition, HTS (AID 449762).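 Note: bacterial growth assessed after seven days of incubation.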 To be noted: M. tuberculosis H37Rv growth inhibition, 7H9 media; at 25 µM; active compounds read high.
The inhibition is the change of the read-out against control, counted positive when it falls. Consider `CCc1nc2c(c(=O)[nH]1)C(CC)(CC)Cc1ccccc1-2`, for which the inhibition was 5.03%. `CCC1(CC)Cc2ccccc2-c2nc(CN3CCOCC3)[nH]c(=O)c21`: the inhibition was 51.6%.

As for `O=C(Nc1cccc(S(=O)(=O)N2CCCC2)c1)c1cc(=O)[nH]c2ccccc12`, the inhibition is -4.61%. Take `Cc1nc2ccc(Oc3ccccc3)cc2s1`: the inhibition is 7.08%. The figure for `Cc1nc2ccc(NC(=O)c3ccccc3)cc2s1` is 3.89%. Consider `Cn1c(=O)n(C)c2cc(NC(=O)c3cc4ccccc4o3)ccc21`, for which the inhibition is 6.91%. The value for `COc1ccc(-n2cc(CNCCc3nc(C)cc(C)n3)c(-c3ccccc3Cl)n2)cc1` was 68.4%; that for `COc1ccc(-n2cc(CNCCCn3ccnc3)c(-c3ccccc3Cl)n2)cc1` was 13.2%; that for `COc1ccc(OCCN2C(=O)c3ccccc3C2=O)c([N+](=O)[O-])c1` was -4.41%. The figure for `COc1cc2[nH]c(C(=O)NCCc3ccccc3)cc2c(OC)c1OC` is 0.36%; for `COC(=O)c1cnn(-c2ccc(C)c(C)c2)c1-n1cccc1` it is 3%.

On to `Cc1c(Cl)ccc2c1NC(=O)C21NC(CCC(N)=O)[C@H]2C(=O)N(c3ccc(Cl)cc3)C(=O)[C@H]21` (stereo partly drawn), for which the inhibition is -9%. The figure for `Cc1c(Cl)ccc2c1NC(=O)[C@]21N[C@@H](CCC(N)=O)[C@H]2C(=O)N(c3ccc(F)cc3)C(=O)[C@H]21` is -5.78%; for `CC(=O)N(C)c1ccc(OCC(O)Cn2c(C)nc3ccccc32)cc1` (stereo not drawn) it is 0.96%. The value for `CCC(c1nnc(SCC(=O)Nc2cc(S(C)(=O)=O)ccc2Cl)n1Cc1ccccc1)N(C)C` (stereo not drawn) was -14.3%; that for `C=CCSc1n[nH]c(-c2ccc(OC)cc2)n1` was -6.49%; that for `C=CCSc1n[nH]c(-c2ccc(OCCC)cc2)n1` was 56.7%. The figure for `Cc1ccc(NC(=O)c2ccc(OC(=O)COc3ccc(Cl)c(C)c3)cc2)cc1` is -2.96%; for `COc1ccc(Cc2[nH]n3c(=O)c(Cl)c(C)nc3c2-c2ccccc2)cc1` it is 35.3%; for `O=C(Cn1nc(CNc2ccc(Cl)cc2)[n+]2c1CCCCC2)c1ccccc1` it is 0.81%.

Regarding `O=C(Cn1nc(CNc2ccc(Br)cc2)[n+]2c1CCCCC2)c1ccc([N+](=O)[O-])cc1`, the inhibition is 64.9%.

On to `CCCCN1C(=O)C(=O)N(c2ccccc2)C1=S`, for which the inhibition is 5.31%. The figure for `COC(=O)CN(C(=S)Nc1ccc(F)cc1)C1CC(=O)N(c2ccccc2)C1=O` (stereo not drawn) is 5.39%; for `O=C(O)/C(=C\c1ccc2ccccc2c1)c1cccc2ccccc12` it is 2.24%.

As for `CN1C(=O)/C(=C/c2ccccc2Cl)Sc2ccc(C(=O)N3CCCC3)cc21`, the inhibition is 69.8%. The figure for `COc1ccc(/C=C2\Sc3ccc(C(=O)N4CCCC4)cc3N(C)C2=O)cc1OC` is 7.11%.

Take `Cn1ncc([N+](=O)[O-])c1C(=O)Nc1ccc(-c2nc3ccccc3o2)cc1`: the inhibition is 1.46%.

Take `COc1ccc(/C=C/C(=O)NCCOc2ccc(C)cc2)cc1`: the inhibition was -2.38%.

With `NC(=O)CC(NC(=O)c1ccccc1)c1ccc(NC2CCCC2)c([N+](=O)[O-])c1` (stereo not drawn), the inhibition is 0.75%. The value for `CN(C)CCCn1c2c(c(SCC(=O)Nc3cccc4ccccc34)nc1=O)CCC2` was 0.83%; that for `c1ccc(C[C@H]2CNCCN2CCc2cccc3ccccc23)cc1` was 53.6%.

Consider `Fc1cccc(CCN2CCNC[C@@H]2Cc2ccccc2)c1`, for which the inhibition was -4.28%.

As for `CCOC(=O)N1CCC(NC(=O)C2CCN(S(=O)(=O)c3cnc[nH]3)CC2)CC1`, the inhibition is -6.34%. In the case of `Cc1ccc(S(=O)(=O)N2CCN(C(=O)Cn3c(=O)oc4ccccc43)CC2)c(C)c1`, the inhibition was 3.86%. The figure for `CC(C)N(C(=O)[C@H]1CC(CC(=O)NCc2ccco2)C(=O)N2CCc3c([nH]c4ccccc34)[C@]12C)C(C)C` (stereo partly drawn) is 2.78%. Turning to `O=S(=O)(c1ccc(F)cc1)n1ccc2cccnc21`, the inhibition is 4.44%. `Cc1nc2ccc(-c3nc4ccccc4o3)cc2[nH]1`: the inhibition was 8.75%. In the case of `Nc1ccc(-c2nc3ccccc3o2)cc1`, the inhibition is 49%. The value for `COc1ccc(/C=N/NC(=O)c2cc3c(ccc4ccccc43)o2)cc1OC` was 11.8%; that for `Cc1ccc2nc(N3C(=O)C(O)=C(C(=O)c4cc5ccccc5o4)C3c3cccs3)sc2c1` (stereo not drawn) was -1.99%; that for `Cc1ccc2nc(N3C(=O)C(O)=C(C(=O)c4ccco4)C3c3cccs3)sc2c1` (stereo not drawn) was -7.92%. The figure for `COc1ccc(CNC(=O)c2cccc(NC3=NC4CS(=O)(=O)CC4S3)c2)cc1` (stereo not drawn) is -9.1%; for `CC[n+]1ccccc1/C=C1\Sc2ccc(C)cc2N1C` it is 6.67%; for `CCN1/C(=C/C=C/C=C/C=C/c2sc3ccccc3[n+]2CC)Sc2ccccc21` it is 5.11%. The figure for `Cc1cc(C)n(-c2ccc(Cl)c(C(=O)OCC(=O)N3CCCCC3C)n2)n1` (stereo not drawn) is -1.17%; for `C/C(=N\NC(=O)c1nnn(-c2nonc2N)c1CN(C)c1ccccc1)c1ccccc1O` it is 12.9%.

Regarding `C/C(=N\NC(=O)c1nnn(-c2nonc2N)c1CN(C)c1ccccc1)c1ccc(O)cc1`, the inhibition was -0.5%. The value for `Cc1ccc(C)c(OC(=O)C2CSC3(C)CCC(=O)N23)c1C` (stereo not drawn) was -8.22%. The value for `Cc1ccc(NS(=O)(=O)c2ccc(Cl)c(C(=O)Nc3ccccc3-c3nc4ccccc4[nH]3)c2)cc1C` was 4.41%; that for `CCC(NC(=O)c1ccccc1NC(=O)c1ccco1)C(=O)NNC(=O)c1ccc(OC)cc1` (stereo not drawn) was -4.34%. The value for `O=C(Nc1cc(Cl)cc(Cl)c1)C1C2C=CC3(O2)C1C(=O)N(CCCN1CCOCC1)C3C(=O)NC1CCCCC1` (stereo not drawn) was -1.97%; that for `CCOC(=O)Cn1c(Br)nc2c1c(=O)[nH]c(=O)n2C` was 2.17%.

Turning to `Cc1[nH]nc2c1C(c1ccc(-c3ccccc3C#N)o1)C(C#N)=C(N)O2` (stereo not drawn), the inhibition was 16.8%. The value for `Cc1ccc(C2C(C#N)=C(N)Oc3n[nH]c(C)c32)cc1` (stereo not drawn) was 2.2%; that for `CCN(c1ccccc1)S(=O)(=O)c1ccc(C(=O)Nc2ccncc2)cc1` was 48.8%. The figure for `Cc1ccc2ncnc(NCCC(=O)O)c2c1` is -11.8%; for `NC(=O)CSc1nnc(NC(=O)c2ccc(S(=O)(=O)N3CCCCC3)cc2)s1` it is 4.86%; for `Fc1ccc2cnc(-c3ccccc3)c(-c3ccc(C(F)(F)F)cc3)c2c1` it is 39.5%.

`COc1cc2cnc(-c3ccccc3)c(-c3cc(OC)c(OC)c(OC)c3)c2cc1OC`: the inhibition was 27.5%. The figure for `CCOc1ccc(OCCCC(=O)NC2=NCCS2)cc1` is 1.39%; for `CC(C)(C)c1ccc(OCCC(=O)NC2=NCCS2)cc1` it is 48.1%.

In the case of `O=c1ccc(-c2ccccc2)nn1Cc1ccccc1F`, the inhibition was 4.51%. For `COc1ccc(-c2cc(C(=O)NC(C)c3ccccn3)c3ccccc3n2)cc1OC` (stereo not drawn), the inhibition was -9.49%. The figure for `CC1=NN(c2ccccc2)C(=O)C1C(=O)c1cc([N+](=O)[O-])cc([N+](=O)[O-])c1` (stereo not drawn) is -4.74%; for `CCCCCCCN1N=C(C)C(C(=O)c2ccccc2)C1=O` (stereo not drawn) it is 64.7%; for `CN1CC(=O)N2C(c3cccc([N+](=O)[O-])c3)c3[nH]c4ccccc4c3C[C@H]2C1=O` (stereo partly drawn) it is 6.28%. The figure for `CCOc1cc2c3c(c1)C1(Nc4ccccc4S1)C(=O)N3C(C)(C)CC2C` (stereo not drawn) is 22.3%; for `CCOc1cc2c3c(c1)C1(OCCO1)C(=O)N3C(C)(C)CC2C` (stereo not drawn) it is 8.79%; for `O=C(CN1CCN(c2ccccc2)CC1)NC(=O)NCc1ccco1` it is -5.69%.

As for `CC(=O)Nc1ccc(S(=O)(=O)N(C)CC(=O)NC2=NCCS2)cc1`, the inhibition is -7.06%. Regarding `CC1(C)CC(=O)C(C2=NC(C)(C)Cc3ccccc32)=C(O)C1`, the inhibition is -7.77%. In the case of `CC1=NC(C)(C)Cc2ccccc21`, the inhibition was -5.42%. Consider `O=C(CN(C(=O)c1ccccc1)N1C(=O)CCC1=O)c1cccs1`, for which the inhibition is -6.33%. Take `CN1CC(=O)N(CC(=O)N2N=C(c3ccc(Cl)cc3)CC2c2ccco2)C1=O` (stereo not drawn): the inhibition is 22.3%. The figure for `CCC1(CC)NC(=O)N(CC(=O)N2N=C(c3ccc(Cl)cc3)CC2c2ccco2)C1=O` (stereo not drawn) is 3.27%; for `O=C(N[C@@H]1C/C=C\C[C@@H](CC(=O)N(CCO)Cc2ccccc2)C(=O)N[C@@H](c2ccccc2)COC1=O)OCC1c2ccccc2-c2ccccc21` it is 3.32%. The figure for `COc1cc2sc(-c3ccc(S(C)(=O)=O)cc3)c(C(=O)NCCCCO)c2cc1OC` is 4.06%; for `CCc1c(C)nc(N2CCN(c3cccc(OC)c3)CC2)[nH]c1=O` it is -3.6%; for `Cc1ccc(-c2nc3ccc(Cl)cc3c(=O)n2O)cc1` it is 54.8%. As for `O=c1c2ccccc2nc(-c2ccc([N+](=O)[O-])cc2)n1O`, the inhibition is 30.3%. In the case of `CSCCCNC(=S)Nc1ccc(N2CCOCC2)cc1N1CCOCC1`, the inhibition is 6.87%. The value for `Cc1cc(C)c(C(=O)COC(=O)c2nn(C)c(=O)c3ccccc23)cc1C` was -5.14%. The figure for `Cc1ccc(Sc2ccc(C(=O)N3CCOCC3)cc2[N+](=O)[O-])cc1` is 0.73%; for `O=C(O)/C=C/C(=O)Nc1ccc(O)cc1` it is -6.75%; for `O=C(O)/C=C/C(=O)Nc1ccc(C(=O)c2ccccc2)cc1` it is 3.27%. Regarding `CC(=O)C[C@H](O)CC(=O)[C@H]1OC(=O)[C@H](C)CCCCc2ccccc21`, the inhibition was -1.44%. As to `O=C(O)c1cc(N/N=C/c2ccc(-c3ccc(F)cc3)o2)ccc1Cl`, the inhibition was 13.7%.

For the molecule `CCCn1c(CCC(=O)Nc2ccccc2Cc2ccccc2)nc2cc(S(=O)(=O)N3CCOCC3)ccc21`, the inhibition is -3.41%.
